Laboratory results taken from PubChem BioAssay (EPA / NIEHS).
Inconclusive results are not listed. Calls of active or inactive are those of the source. Rule for the calls, unless noted: active = hit-call score of the fitted dose curve at least 0.9, where 1 is the maximum; inconclusive = response in the unintended direction; inactive = score below 0.9.

Tests used:
[1] = Tanguay_ZF_120hpf_CIRC_legacy: (Legacy) Oregon State University Tanguay Lab 120 Hour Post-fertilization zebrafish Assay for Circulatory Malformation (AID 2283651)
Method in brief: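 Tropical 5D wild-type embryos, dechorionated with pronase at 4 hpf, were placed singly in wells at 6 hpf and exposed statically at 28C to 120 hpf (0.64% DMSO final). Circulatory malformation was scored present/absent by brightfield microscopy.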

[2] = Tanguay_ZF_120hpf_SWIM_legacy: (Legacy) Oregon State University Tanguay Lab 120 Hour Post-fertilization zebrafish Assay for Swim Bladder Malformation (AID 2283654);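 note: swim bladder malformation in each larva scored yes or no under brightfield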
Method in brief: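 Dechorionated Tropical 5D wild-type embryos, placed singly from 6 hpf, were statically exposed at 28C to 120 hpf with 0.64% DMSO final; swim bladder malformation was scored present/absent by brightfield microscopy, gain of signal relative to DMSO controls.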

[3] = Tanguay_ZF_120hpf_TRUN_legacy: (Legacy) Oregon State University Tanguay Lab 120 Hour Post-fertilization zebrafish Assay for Truncated Body (AID 2283655)
Method in brief: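 Binary presence/absence of truncated body is recorded at 120 hpf by brightfield, with non-mortality endpoints skipped after death. Exposure is static from 6 hpf in sealed dark plates at 28C, using dechorionated wild-type zebrafish, 0.64% DMSO.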

[4] = read-out: ABC Transporter (ABCB1), ABCB1 (gene 5243); assay: CLD_ABCB1_6hr: CellzDirect (CLD) Gene Expression Assay for ABC Transporter (ABCB1) at 6 hours (AID 2283659);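 note: hits raise ABCB1 transcript above the DMSO vehicle baseline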
Method in brief: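 Primary human hepatocytes (two donor preparations) dosed daily for two days with chemicals at multiple concentrations, 0.2% DMSO vehicle; harvested 6 h post-dose. ABCB1 mRNA induction quantified by qNPA chemiluminescence; gain-of-signal fitted versus DMSO.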

[5] = read-out: xenobiotic metabolism (CYP1A1), CYP1A1 (gene 1543); assay: CLD_CYP1A1_6hr: CellzDirect (CLD) Gene Expression Assay for xenobiotic metabolism (CYP1A1) at 6 hours (AID 2283661);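 for AC50: potency for transcript induction above DMSO vehicle baseline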
Method in brief: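 Primary human hepatocytes from two donors, compound versus 0.2% DMSO vehicle. CYP1A1 mRNA measured 6 h after dosing by quantitative nuclease protection assay with chemiluminescent read-out; induction fitted relative to DMSO, cytotoxicity flagged by microscopy.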

[6] = read-out: organic anion transporter (SLCO1B1), SLCO1B1 (gene 10599); assay: CLD_SLCO1B1_6hr: CellzDirect (CLD) Gene Expression Assay for organic anion transporter (SLCO1B1) at 6 hours (AID 2283668);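 note: active means mRNA induction above DMSO baseline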
Method in brief: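 Primary human hepatocytes dosed daily with test chemicals (multiple concentrations) in 0.2% DMSO vehicle; harvested at 6 h. SLCO1B1 mRNA quantified by qNPA chemiluminescence, fitted as gain-of-signal versus DMSO; cytotoxicity from phase-contrast morphology flagged alongside.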

[7] = read-out: sulfotransferase (SULT2A), SULT2A1 (gene 6822); assay: CLD_SULT2A_6hr: CellzDirect (CLD) Gene Expression Assay for sulfotransferase (SULT2A) at 6 hours (AID 2283669);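 note: hits raise transcript level above the DMSO vehicle baseline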
Method in brief: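 Primary human hepatocytes from two donor preparations were dosed daily with chemicals or 0.2% DMSO and harvested at 6 h. Transcript induction read by qNPA chemiluminescence, fitted for gain of signal relative to DMSO; morphology-based cytotoxicity annotated.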

[8] = read-out: glucuronosyltransferase (UGT1A1), UGT1A1 (gene 54658); assay: CLD_UGT1A1_6hr: CellzDirect (CLD) Gene Expression Assay for glucuronosyltransferase (UGT1A1) at 6 hours (AID 2283672)
Method in brief: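 Primary human hepatocytes from two donor preparations, dosed with fresh solutions in 0.2% DMSO, harvested at 6 h. UGT1A1 mRNA measured by qNPA chemiluminescence; induction fitted upward versus DMSO.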

[9] = read-out: ABC Transporter (ABCB11), ABCB11 (gene 8647); assay: CLD_ABCB11_24hr: CellzDirect (CLD) Gene Expression Assay for ABC Transporter (ABCB11) at 24 hours (AID 2283674; active = hit-call score of the fitted dose curve at least 0.9, where 1 is the maximum; inactive = score below 0.9)
Method in brief: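 Primary human hepatocytes were dosed daily for two days, with 0.2% DMSO vehicle. ABCB11 mRNA induction was measured at 24 hours by quantitative nuclease protection assay with chemiluminescence. Gain of signal was fitted relative to DMSO.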

[10] = read-out: ABC Transporter (ABCB11), ABCB11 (gene 8647); assay: CLD_ABCB11_6hr: CellzDirect (CLD) Gene Expression Assay for ABC Transporter (ABCB11) at 6 hours (AID 2283675);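 note: hits raise ABCB11 mRNA level so AC50 marks induction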
Method in brief: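 Human primary hepatocytes (two donor preparations) given fresh chemical daily at multiple concentrations, vehicle 0.2% DMSO. ABCB11 mRNA induction measured 6 h after dosing by qNPA chemiluminescence versus DMSO; cytotoxicity annotated from morphology.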

[11] = Tanguay_ZF_120hpf_TR_legacy: (Legacy) Oregon State University Tanguay Lab 120 Hour Post-fertilization zebrafish Assay for Touch Response (AID 2283667)
Method in brief: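 Tropical 5D wild-type zebrafish embryos were exposed statically in sealed, foil-covered plates at 28C until 120 hpf, with 0.64% (vol/vol) final DMSO. Touch response was scored as present or absent; embryos that died were not scored.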

[12] = read-out: solute carrier (SLC22A6), SLC22A6 (gene 9356); assay: LTEA_HepaRG_SLC22A6: Life Technologies and Expression Analysis (LTEA) Assay for solute carrier (SLC22A6) using HepaRG (AID 2283653; active = hit-call score of the fitted dose curve at least 0.9, where 1 is the maximum; inactive = score below 0.9); conditions: mRNA level, 48 h; actives raise or lower the signal
Method in brief: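 SLC22A6 transcript was measured by TaqMan qRT-PCR, normalized to three housekeeping genes, after 48 h duplicate exposure of HepaRG cells (100 uM top, half-log steps, 0.5% DMSO); bidirectional fit against vehicle.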

[13] = read-out: solute carrier (SLC10A1), SLC10A1 (gene 6554); assay: LTEA_HepaRG_SLC10A1: Life Technologies and Expression Analysis (LTEA) Assay for solute carrier (SLC10A1) using HepaRG (AID 2283657; active = hit-call score of the fitted dose curve at least 0.9, where 1 is the maximum; inactive = score below 0.9); conditions: mRNA level, 48 h; actives raise or lower the signal
Method in brief: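 Differentiated HepaRG cells were plated 48 h, then exposed in serum-free induction medium for 48 h to 8 concentrations (top 100 uM, half-log steps, 0.5% DMSO). SLC10A1 mRNA was quantified by qRT-PCR normalized to ACTB, GAPDH, POLR2A; bidirectional fit versus DMSO.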

[14] = read-out: matrix metalloproteinase-1 (MMP1), MMP1 (gene 4312); assay: LTEA_HepaRG_MMP1: Life Technologies and Expression Analysis (LTEA) Assay for matrix metalloproteinase-1 (MMP1) using HepaRG (AID 2283658; active = hit-call score of the fitted dose curve at least 0.9, where 1 is the maximum; inactive = score below 0.9); conditions: mRNA level, 48 h; actives raise or lower the signal
Method in brief: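 qRT-PCR (TaqMan, Fluidigm arrays) of MMP1 transcript, normalized against three housekeeping genes and fitted in both directions relative to 0.5% DMSO vehicle. Human HepaRG cultures received duplicate 48 h exposures across 8 points, highest 100 uM with half-log steps.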

[15] = read-out: Cytochrome P450 (CYP24A1_1), CYP24A1 (gene 1591); assay: LTEA_HepaRG_CYP24A1_1: Life Technologies and Expression Analysis (LTEA) Assay for Cytochrome P450 (CYP24A1_1) using HepaRG (AID 2283671; active = hit-call score of the fitted dose curve at least 0.9, where 1 is the maximum; inactive = score below 0.9); conditions: mRNA level, 48 h; actives raise or lower the signal
Method in brief: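 HepaRG, 48 h exposure, 8-pt half-log series from 100 uM in 0.5% DMSO, duplicates. Readout: TaqMan qRT-PCR of CYP24A1 mRNA, housekeeping-normalized (ACTB/GAPDH/POLR2A). Bidirectional curve fit vs DMSO baseline.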

[16] = test system: Thyroperoxidase (TPO), gene 54314; assay: CCTE_Simmons_AUR_rTPO: CCTE's Amplex UltraRed Assay for Thyroperoxidase (TPO) Inhibition, Simmons Lab (AID 2283662);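 note: potency for loss of signal meaning inhibition of peroxidase activity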
Method in brief: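 Cell-free peroxidase activity assay using rat thyroid gland microsomes with excess H2O2 (300 uM) and 25 uM Amplex UltraRed. Compounds tested from 5 nM to 87.5 uM; fluorescence measured after 30 min at 37C, analysed relative to DMSO baseline.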

[17] = CCTE_Simmons_CellTiterGLO_HEK293T: Viability Assessment in CCTE's Assays for Thyroperoxidase (TPO) Inhibition, Simmons Lab (AID 2283665);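 note: cells exposed to compound for 24 h before readout; actives reduce ATP signal below DMSO vehicle meaning cytotoxicity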
Method in brief: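 HEK293T cells in DMEM with 1% FBS were dosed with 8 concentrations (5 nM–87.5 uM final, 0.5% DMSO) for 24 hr at 37C; ATP content was read by CellTiter-Glo luminescence, loss-of-signal versus DMSO, three biological replicates.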

[18] = read-out: kallikrein-3 (KLK3), KLK3 (gene 354); assay: LTEA_HepaRG_KLK3: Life Technologies and Expression Analysis (LTEA) Assay for kallikrein-3 (KLK3) using HepaRG (AID 2283652; active = hit-call score of the fitted dose curve at least 0.9, where 1 is the maximum; inactive = score below 0.9); conditions: mRNA level, 48 h; actives raise or lower the signal
Method in brief: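 Differentiated human HepaRG cells in serum-free induction medium exposed 48 h in duplicate, eight-point half-log series from 100 uM in 0.5% DMSO. KLK3 mRNA by qRT-PCR, normalised to ACTB, GAPDH, POLR2A; bidirectional fit versus DMSO.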

[19] = Tanguay_ZF_120hpf_NC_legacy: (Legacy) Oregon State University Tanguay Lab 120 Hour Post-fertilization zebrafish Assay for Notochord and Tail Malformation (AID 2283656)
Method in brief: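 Dechorionated 5D zebrafish, 1/well from 6 hpf; static exposure to 120 hpf, 28C, sealed, dark; final DMSO 0.64% v/v. NC scored binary (present/absent); dead embryos not scored. Fit vs DMSO baseline, gain direction.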

In the case of `COC(=O)c1ccc(I)cc1S(=O)(=O)NC(=O)Nc1nc(C)nc(OC)n1`, the outcome [1] is reported as “inactive”, the outcome [2] is reported as “inactive” and the outcome [3] is reported as “inactive”. The outcome [4] was “inactive”, the outcome [5] was “inactive” and the outcome [6] was “inactive”. The outcome [7] was “inactive”, the outcome [8] was “inactive” and the outcome [9] was “inactive”. The outcome [10] was “inactive”.

With `C[C@]12CC[C@@H]3c4ccc(O)cc4C[C@@H](CCCCCCCCCS(=O)CCCC(F)(F)C(F)(F)F)[C@H]3[C@@H]1CC[C@@H]2O` (stereo partly drawn) the outcome [1] was “inactive”, the outcome [2] was “inactive” and the outcome [3] was “inactive”. For the same compound, the outcome [11] was “inactive”.

For `COCCO`, the outcome [1] was “inactive”, the outcome [12] was “inactive” and the outcome [2] was “inactive”. The outcome [3] was “inactive”, the outcome [13] was “inactive” and the outcome [14] was “inactive”. The outcome [4] was “inactive”, the outcome [11] was “inactive” and the outcome [15] was “inactive”. The outcome [9] was “inactive”.

In the case of `N#CSCSc1nc2ccccc2s1`, the outcome [1] is reported as “inactive”, the outcome [12] is reported as “inactive” and the outcome [2] is reported as “inactive”. For the same compound, the outcome [3] was “inactive”, the AC50 [13] was 83.6 µM (active) and the outcome [14] was “inactive”. The outcome [4] was “inactive”, the outcome [5] was “inactive” and the AC50 [16] was 2.57 µM (active). For the same compound, the AC50 [17] was 9.18 µM (active), the outcome [11] was “inactive” and the outcome [7] was “inactive”. The outcome [15] was “inactive”, the outcome [8] was “inactive” and the outcome [9] was “inactive”. The outcome [10] was “inactive”.

In the case of `S=C([S-])NCCNC(=S)[S-].[Mn+2]`, the outcome [1] is reported as “inactive”, the outcome [18] is reported as “inactive” and the outcome [12] is reported as “inactive”. The outcome [2] was “inactive”, the outcome [3] was “inactive” and the AC50 [13] was 9.93 µM (active). The outcome [14] was “inactive”, the AC50 [16] was 12.6 µM (active) and the outcome [11] was “inactive”. For the same compound, the outcome [6] was “inactive”, the AC50 [7] was 3.97 µM (active) and the outcome [15] was “inactive”. For the same compound, the outcome [10] was “inactive”.

In the case of `CC(C)CCCCCCc1ccc(O)cc1`, the outcome [1] is reported as “inactive”, the outcome [2] is reported as “inactive” and the outcome [3] is reported as “inactive”. The AC50 [16] was 20.6 µM (active), the AC50 [17] was 6.47 µM (active) and the outcome [11] was “inactive”.

In the case of `CCC(C)OC(=O)N1CCCCC1CCO` (stereo not drawn), the outcome [1] is reported as “inactive”, the outcome [2] is reported as “inactive” and the outcome [3] is reported as “inactive”. For the same compound, the outcome [4] was “inactive”, the outcome [5] was “inactive” and the outcome [11] was “inactive”. For the same compound, the outcome [6] was “inactive”, the outcome [7] was “inactive” and the outcome [8] was “inactive”. The outcome [9] was “inactive” and the outcome [10] was “inactive”.

In the case of `CCCCCCC(C)OC(=O)COc1nc(F)c(Cl)c(N)c1Cl` (stereo not drawn), the outcome [1] is reported as “inactive”, the outcome [12] is reported as “inactive” and the outcome [2] is reported as “inactive”. For the same compound, the outcome [13] was “inactive”, the outcome [14] was “inactive” and the outcome [4] was “inactive”. The outcome [5] was “inactive”, the outcome [11] was “inactive” and the outcome [15] was “inactive”. The outcome [8] was “inactive”.

With `COC(=O)CSc1cc(N=c2sc(=O)n3n2CCCC3)c(F)cc1Cl` the outcome [1] was “inactive”, the outcome [2] was “inactive” and the outcome [3] was “inactive”. For the same compound, the outcome [19] was “inactive”, the outcome [4] was “inactive” and the AC50 [5] was 2.66 µM (active). The outcome [11] was “inactive”, the outcome [7] was “inactive” and the outcome [8] was “inactive”.

For `c1ccc2[nH]c(-c3cscn3)nc2c1`, the outcome [1] was “inactive”, the outcome [2] was “inactive” and the outcome [3] was “inactive”. The outcome [19] was “inactive”, the outcome [4] was “inactive” and the AC50 [5] was 3.15 µM (active). For the same compound, the outcome [11] was “inactive” and the outcome [8] was “inactive”.

With `O=C(c1ccccc1)C1CCCCC1` the outcome [1] was “inactive”, the outcome [2] was “inactive” and the outcome [3] was “inactive”. The outcome [11] was “inactive”.

In the case of `O=C(O)C1(C(=O)Nc2ccc(Cl)cc2Cl)CC1`, the outcome [1] is reported as “inactive”, the outcome [2] is reported as “inactive” and the outcome [3] is reported as “inactive”. For the same compound, the outcome [5] was “inactive”, the outcome [11] was “inactive” and the outcome [7] was “inactive”.

With `COC(=O)c1ccccc1C(=O)O` the outcome [1] was “inactive”, the outcome [18] was “inactive” and the outcome [12] was “inactive”. The outcome [2] was “inactive”, the outcome [3] was “inactive” and the outcome [19] was “inactive”. The outcome [13] was “inactive”, the outcome [14] was “inactive” and the outcome [4] was “inactive”. For the same compound, the outcome [5] was “inactive”, the outcome [11] was “inactive” and the outcome [7] was “inactive”. For the same compound, the outcome [15] was “inactive”, the outcome [8] was “inactive” and the outcome [9] was “inactive”. The outcome [10] was “inactive”.
